This is part of a sample that, as a whole, favours compounds with a hit. Of some 83,000 tested, about 20% had one in any assay.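 48-hour exposure, single concentration, 96-well plates; percent growth endpoint where 0 means no net growth. Active: below 10.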 A number with no mark means an inactive call. Calls of active or inactive are those of the source.
Legend:
Test in all cases: NCI-60 one-dose screen, 48 h (100 = growth as untreated, 0 = no growth, -100 = all killed)
Conditions in all cases: 10 µM unless noted
[1] = test system: MOLT-4 leukemia
[2] = test system: SR leukemia
[3] = test system: RPMI-8226 leukemia
[4] = test system: OVCAR-8 ovarian
[5] = test system: OVCAR-5 ovarian
[6] = test system: OVCAR-4 ovarian
[7] = test system: IGROV1 ovarian
[8] = test system: OVCAR-3 ovarian
[9] = test system: HS 578T breast
[10] = test system: NCI/ADR-RES ovarian
[11] = test system: T-47D breast
[12] = test system: BT-549 breast
[13] = test system: MDA-MB-435 melanoma
[14] = test system: MCF7 breast
[15] = test system: HCT-116 colon
[16] = test system: HCC-2998 colon
[17] = test system: KM12 colon
[18] = test system: SK-OV-3 ovarian
[19] = test system: SW-620 colon

SMILES: O=CC1(c2ccccc2)CCN(Cc2ccccc2)CC1
- growth [1]: 99.4%
- growth [2]: 97.8%
- growth [3]: 102%
- growth [4]: 105%
- growth [5]: 107%
- growth [6]: 103%
- growth [7]: 108%
- growth [8]: 105%
- growth [9]: 115%
- growth [10]: 101%
- growth [11]: 105%
- growth [12]: 106%
- growth [13]: 98.5%
- growth [14]: 103%
- growth [15]: 102%
- growth [16]: 101%
- growth [17]: 101%

SMILES: N#CCCc1ccccc1
- growth [1]: 94.5%
- growth [2]: 91.8%
- growth [3]: 111%
- growth [4]: 107%
- growth [5]: 98%
- growth [18]: 111%
- growth [7]: 103%
- growth [8]: 119%
- growth [9]: 118%
- growth [10]: 104%
- growth [11]: 112%
- growth [12]: 106%
- growth [13]: 104%
- growth [19]: 102%
- growth [14]: 92%
- growth [15]: 104%
- growth [16]: 103%
- growth [17]: 109%

SMILES: Oc1cc(Cl)ccc1Oc1ccc(Cl)cc1Cl
- growth [1]: 5.71% (active)
- growth [2]: 3.21% (active)
- growth [3]: 9.47% (active)
- growth [4]: 10.7%
- growth [5]: 86.2%
- growth [6]: 29.9%
- growth [8]: 6.75% (active)
- growth [9]: -18.1% (active)
- growth [10]: 7.74% (active)
- growth [11]: 17.9%
- growth [12]: 8.8% (active)
- growth [13]: 15.1%
- growth [19]: 21%
- growth [14]: 19.3%
- growth [15]: 6.58% (active)
- growth [16]: 105%
- growth [17]: 21.9%

SMILES: CC(C)CCC1C(=O)NC(=O)NC1=O
- growth [1]: 99.1%
- growth [2]: 93.5%
- growth [3]: 113%
- growth [4]: 98.4%
- growth [5]: 107%
- growth [6]: 99.2%
- growth [7]: 96%
- growth [8]: 101%
- growth [9]: 96.6%
- growth [10]: 105%
- growth [11]: 78.6%
- growth [12]: 100%
- growth [13]: 99.7%
- growth [19]: 91.8%
- growth [14]: 88.8%
- growth [15]: 98.1%
- growth [16]: 107%
- growth [17]: 98.5%

SMILES: CC[C@H](C)[C@H](NC(=O)[C@H]1CCCCN1C)C(=O)N(C)[C@H](CCc1nc(C(=O)N[C@@H](Cc2ccccc2)C[C@H](C)C(=O)O)cs1)C(C)C
- growth [1]: 20.4%
- growth [2]: 18.6%
- growth [3]: 25.2%
- growth [4]: 15.8%
- growth [5]: 46.8%
- growth [6]: 43.8%
- growth [7]: 41.5%
- growth [8]: -4.67% (active)
- growth [9]: 27.7%
- growth [10]: 73.3%
- growth [11]: 52.6%
- growth [12]: -3.33% (active)
- growth [13]: -38.1% (active)
- growth [19]: 27.6%
- growth [14]: 14.2%
- growth [15]: 2.59% (active)
- growth [16]: 21.5%
- growth [17]: 9.24% (active)

SMILES: CCCCS(=O)(=O)Cl
- growth [1]: 116%
- growth [2]: 104%
- growth [3]: 109%
- growth [4]: 105%
- growth [5]: 104%
- growth [6]: 97.8%
- growth [8]: 120%
- growth [9]: 102%
- growth [10]: 107%
- growth [12]: 104%
- growth [13]: 108%
- growth [14]: 97.7%
- growth [15]: 97.6%
- growth [16]: 124%
- growth [17]: 114%

SMILES: Cc1ccc(N2CCN(CCC#N)CC2)cc1
- growth [1]: 105%
- growth [2]: 99.3%
- growth [3]: 96.7%
- growth [4]: 97.3%
- growth [5]: 92.5%
- growth [6]: 110%
- growth [7]: 95.5%
- growth [8]: 106%
- growth [9]: 135%
- growth [10]: 98.8%
- growth [11]: 90.9%
- growth [12]: 79%
- growth [13]: 101%
- growth [19]: 90.3%
- growth [14]: 73.8%
- growth [15]: 95.7%
- growth [16]: 88%
- growth [17]: 90%

SMILES: CC(=O)Nc1nc2c(s1)C1=CC[C@H]3[C@@H]4CC[C@H](OC(C)=O)[C@@]4(C)CC[C@@H]3[C@@]1(C)CC2
- growth [1]: 82.9%
- growth [2]: 21.5%
- growth [3]: 30.8%
- growth [4]: 70.8%
- growth [5]: 92.7%
- growth [6]: 69.4%
- growth [7]: 62.5%
- growth [8]: 20.1%
- growth [9]: 39%
- growth [10]: 43.4%
- growth [11]: 74.3%
- growth [12]: 39.2%
- growth [13]: 4.51% (active)
- growth [19]: 43.3%
- growth [14]: 44.1%
- growth [15]: 39.8%
- growth [16]: 93.7%
- growth [17]: 50.8%

SMILES: C[C@]12CCc3sc(Nc4ccc(OC(F)(F)F)cc4)nc3C1=CC[C@@H]1[C@@H]2CC[C@]2(C)C(=O)CC[C@@H]12
- growth [1]: 4.15% (active)
- growth [2]: 16.9%
- growth [3]: 2.88% (active)
- growth [4]: 66.5%
- growth [5]: 91.9%
- growth [6]: 64%
- growth [8]: 37.4%
- growth [9]: 38.5%
- growth [10]: 81.6%
- growth [11]: 41.8%
- growth [12]: 53.5%
- growth [13]: 77.6%
- growth [19]: 43.3%
- growth [14]: 17.1%
- growth [15]: 7.77% (active)
- growth [16]: 96.5%
- growth [17]: 53.5%

SMILES: Cn1cc(-c2csc(-c3cn(CCCCN4CCOCC4)c4ccc(F)cc34)n2)c2cccnc21
- growth [1]: 46.7%
- growth [2]: 37%
- growth [3]: 49%
- growth [4]: 81.3%
- growth [5]: 79.5%
- growth [6]: 84.5%
- growth [8]: 90%
- growth [9]: 41.1%
- growth [10]: 76.8%
- growth [11]: 76.9%
- growth [12]: 65.3%
- growth [13]: 38.1%
- growth [19]: 19.7%
- growth [14]: 78.4%
- growth [15]: 83%
- growth [16]: 92.4%
- growth [17]: 52.5%

SMILES: Cc1cc(NC(=O)NCCCOc2ccc(N3C(N)=NC(N)=NC3(C)C)cc2Cl)ccc1S(=O)(=O)F
- growth [1]: 37.5%
- growth [2]: 22.4%
- growth [3]: 36.6%
- growth [4]: 31.7%
- growth [5]: 43.1%
- growth [6]: 34.5%
- growth [7]: 25%
- growth [8]: 24.2%
- growth [9]: 60.3%
- growth [10]: 100%
- growth [11]: 51.1%
- growth [12]: 59.9%
- growth [13]: 27.7%
- growth [19]: 18.5%
- growth [14]: 25.5%
- growth [15]: 17.8%
- growth [16]: 7.8% (active)
- growth [17]: 20.9%

SMILES: O=C(O)C(F)F
- growth [1]: 102%
- growth [2]: 109%
- growth [3]: 114%
- growth [4]: 105%
- growth [5]: 106%
- growth [18]: 98.5%
- growth [7]: 114%
- growth [8]: 115%
- growth [9]: 96.2%
- growth [10]: 113%
- growth [11]: 96.6%
- growth [12]: 117%
- growth [13]: 102%
- growth [14]: 97.1%
- growth [15]: 107%
- growth [16]: 123%
- growth [17]: 103%

SMILES: COc1c(O)cc2c(c1OC)-c1ccc(SC)c(=O)cc1C(NC(C)=O)CC2 (stereo not drawn)
- growth [1]: 9.41% (active)
- growth [2]: 5.8% (active)
- growth [3]: 0.467% (active)
- growth [5]: 41.9%
- growth [6]: 16.8%
- growth [18]: 35.2%
- growth [7]: -44.2% (active)
- growth [8]: -34.3% (active)
- growth [9]: 16%
- growth [10]: -1.28% (active)
- growth [11]: 81.9%
- growth [12]: -9.83% (active)
- growth [13]: -47.2% (active)
- growth [19]: 22.9%
- growth [14]: 13.3%
- growth [15]: 4.98% (active)
- growth [16]: -21.5% (active)
- growth [17]: -41.1% (active)

SMILES: ClCc1ccc(Cl)c(Cl)c1
- growth [1]: 105%
- growth [2]: 101%
- growth [3]: 109%
- growth [5]: 98.7%
- growth [6]: 106%
- growth [18]: 106%
- growth [8]: 114%
- growth [9]: 103%
- growth [10]: 106%
- growth [12]: 104%
- growth [13]: 106%
- growth [19]: 97%
- growth [14]: 97.2%
- growth [15]: 96.1%
- growth [16]: 103%
- growth [17]: 104%

SMILES: COc1cc2c(cc1OC)[C@@H]1C(=O)c3ccc4c(c3O[C@@H]1CO2)C[C@H](C(C)C)O4
- growth [1]: 37%
- growth [2]: 9.36% (active)
- growth [3]: -9.79% (active)
- growth [5]: 93.7%
- growth [6]: 42.3%
- growth [18]: 75.9%
- growth [8]: 83.1%
- growth [9]: 115%
- growth [10]: 34.9%
- growth [11]: 33.2%
- growth [12]: 44.8%
- growth [13]: 51.4%
- growth [19]: 84.7%
- growth [14]: 46.3%
- growth [15]: 39.4%
- growth [16]: 76.1%
- growth [17]: 65.6%

SMILES: CN(C)c1ccc(C=C2C(=O)NC(=O)NC2=O)cc1
- growth [1]: 98.7%
- growth [2]: 107%
- growth [3]: 131%
- growth [4]: 98.5%
- growth [5]: 77.9%
- growth [8]: 95.8%
- growth [9]: 91.7%
- growth [10]: 76.7%
- growth [11]: 76.1%
- growth [13]: 111%
- growth [19]: 93.4%
- growth [14]: 100%
- growth [15]: 53.9%
- growth [17]: 98.9%

From PubChem BioAssay (NCI)
